Our source for the outcome and Potency values is PubChem BioAssay (NCATS).

Records with an inconclusive call do not appear. A call without a number means that no potency is given here. Active and inactive are the calls of the source. Unless noted, calls follow the shape of the dose curve; as a rule, active = well fitted curve in the direction sought with a large enough effect; inconclusive = small, poorly fitted or top-dose-only effect, or another doubt; inactive = no such curve, though single readings can be large; an effect the other way counts as inactive or inconclusive.

Assay [1] is described as follows: qHTS Assay for Identification of Small Molecule Inducers of Hypoxia Response (AID 2120; active = well fitted curve in the direction sought with a large enough effect in the signal ratio, with a control signal flat, not every such curve was filed as active; the % refers to the signal ratio). To be noted: hypoxia response reporter cells, beta-lactamase ratio readout; series mostly up to 104 µM. The method in brief:
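Induction of beta-lactamase reporter activity was measured in CellSensor HRE-bla ME-180 cells after 17 h compound treatment at 37 degrees C, using CCF4 substrate and the 460nm/530nm emission ratio to derive AC50 values.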
Background: In qHTS, concentration-response curves come from the screen itself.

Assay [2] can be described thus: qHTS for differential inhibitors of proliferation of Plasmodium falciparum line GB4 (AID 1816).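 Also: parasite growth measured after 72 h incubation.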 To be noted: series mostly up to 28.7 µM.
A short description of assay [3]: qHTS for differential inhibitors of proliferation of Plasmodium falciparum line 3D7 (AID 1876). Also: potency is read from the fitted curve at half-maximal effect. To be noted: P. falciparum 3D7 proliferation inhibition; series mostly up to 28.7 µM.
The nature of assay [4]: qHTS for differential inhibitors of proliferation of Plasmodium falciparum line D10 (AID 1877).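 Also: parasites grown with compound for 72 h before DNA staining.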 To be noted: series mostly up to 28.7 µM.
Assay [5] can be described thus: qHTS for differential inhibitors of proliferation of Plasmodium falciparum line Dd2 (AID 1882).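 Also: compound exposure of 72 h on infected erythrocytes; nearly all actives have a fitted effect of over 65% in size.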 To be noted: series mostly up to 28.7 µM. A digest of the protocol: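 SYBR Green I DNA fluorescence read-out, ex 485/em 535 nm. Signals were normalized to 0.29 uM artemisinin and DMSO wells, then corrected using vehicle-only plates flanking each stack. Parasite growth ran 72 h in erythrocytes before lysis.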

A short description of assay [6]: qHTS for differential inhibitors of proliferation of Plasmodium falciparum line HB3 (AID 1886).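 Also: parasites grown with compound for 72 h before SYBR Green readout.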 Also: potency is read from the fitted curve at half-maximal effect. To be noted: Potency: Plasmodium falciparum HB3 proliferation inhibition; series mostly up to 28.7 µM.
A short description of assay [7]: qHTS Assay for Modulators of Human Peripheral Myelin Protein 22 (PMP22) Expression/Activity (AID 1967; active = well fitted curve in the direction sought with a large enough effect in the signal ratio; the % refers to the signal ratio). To be noted: Cell-based PMP22 reporter, dual-color luciferase ratio, 0% = compound-free control cells, mouse Pmp22 promoter in mouse Schwann cells; series mostly up to 115 µM. An excerpt: Charcot-Marie-Tooth-Association [CMTA]
(§1) NIH Chemical Genomics Center [NCGC]
Charcot-Marie-Tooth (CMT) disease was first characterized by Jean-Martin Charcot and Pierre Marie in France and, independently, by Howard Henry Tooth in England in 1886. CMT is one of the most common inherited neurological diseases, affecting about 125,000 Americans. […] The most common cause of CMT is known as CMT1A, and is caused by a duplication of the PMP22 gene, leading to over-expression of this protein. PMP22 is a glycosylated intrinsic membrane protein accounting for 2-5% of the myelin protein content and over-expression leads to demyelination and subsequently axonal loss. […]
Cells were seeded in white solid 1536-well plates at between 500-750 cells/4uL in DMEM medium containing 10% FBS, w/o phenol red. […] Luminescence was measured on a ViewLux plate reader (Perkin Elmer) using a 540/25 nm filter for green luminescence and a 618/8 nm filter for red luminescence. The green and red luminescent signals were corrected for red and green luminescence filter overlap using filter calibration constants (determined using control cell lines expressing either the green or red CBLuc reporters using the procedures given in Davis et al., 2007). The %Activity was determined from the ratio of corrected green/red luminescent values. […]
Keywords: luminescence, PMP22, CMT1A, NCGC, CMTA, qHTS […]

The target of assay [8] is Ferritin light chain (Equus caballus) (UniProt P02791). Put plainly: qHTS Validation Assay for Identification of Novel General Anesthetics (AID 2323). To be noted: horse apoferritin, anesthetic-site fluorescent probe displacement; series mostly up to 76.9 µM. A digest of the protocol: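 Competitive displacement of the profluorescent anesthetic 1-AMA (50% saturated, PBS) from 10 uM apoferritin, 10 min, room temperature. Activity is normalized 380/535 nm fluorescence; concentration-response fitted with a four-parameter Hill equation.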

Assay [9] in a line: qHTS for differential inhibitors of proliferation of Plasmodium falciparum line W2 (AID 1883).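 Also: potency is read from the fitted curve at half-maximal effect; parasites grown with compound for 72 h before lysis and staining.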 To be noted: Plasmodium falciparum W2 proliferation inhibition.
Assay [10] has as its target Lysosomal alpha-glucosidase (Homo sapiens) (UniProt P10253). Put plainly: Confirmation of Inhibitors and Activators of Purified Human alpha-Glucosidase (AID 2115; active = well fitted curve in either direction with a large enough effect). To be noted: purified human GAA enzyme activity; series mostly up to 76.2 µM.
Excerpt: as §1
NIH Molecular Libraries Probe Production centers Network [MLPCN]
Assay Submitter (PI): Wei Zheng
Alpha-glucosidase is responsible for hydrolysis of terminal, non-reducing 1,4-linked alpha-D-glucose residues with release of alpha-D-glucose. It is a lysosomal hydrolase that is required for the degradation of a small percentage (1-3%) of cellular glycogen in human. Deficiency of this enzyme results in glycogen-storage disease type II (GSDII), also referred to as Pompe disease, an autosomal recessive disorder. Structurally normal glycogen is accumulated in lysosomes and cytoplasm in affected patients, primarily in muscle tissues. Excessive glycogen storage within lysosomes may interrupt normal functioning of other organelles and leads to cellular injury. In turn, this leads to enlargement and dysfunction of the entire organ involved (eg, cardiomyopathy and muscle weakness). […]
This is a fluorogenic enzyme assay with 4-methylumbelliferyl-alpha-D-[…] as the substrate and human […] as the enzyme preparation. […] 4-methyllumbelliferone, can be excited at 365 nm and emits at 440 nm which can be detected by a standard fluorescence plate reader. […] The AC50 values were determined from concentration-response data modeled with the standard Hill equation. […]
(6) Detect the assay plate in a ViewLux plate reader (PerkinElmer) with Ex=365 nm and Em=440nm. […]

Ferritin light chain (Equus caballus), sequence (P02791 2-175 limits assumed): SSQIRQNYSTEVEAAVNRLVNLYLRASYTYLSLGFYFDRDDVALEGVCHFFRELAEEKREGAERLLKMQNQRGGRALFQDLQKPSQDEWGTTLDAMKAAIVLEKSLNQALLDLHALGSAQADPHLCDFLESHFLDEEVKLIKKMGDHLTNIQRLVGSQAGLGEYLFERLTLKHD

Turning to `COc1ccc(C(=O)c2ccccc2)c(O)c1`, the result in assay [1] was inactive.

`CCOc1ccccc1C(N)=O`: in assay [1], the outcome was inactive.

With `NC(=O)c1ccccc1O`, the result in assay [1] was inactive.

On to `CCCCC(CC)COC(=O)c1ccc(N(C)C)cc1` (centres undefined), for which the outcome in [1] was inactive.

`CC(=O)OCC1=C(C(=O)O)N2C(=O)[C@@H](NC(=O)CSc3ccncc3)[C@H]2SC1`: the call in [2], in assay [4], in assay [5], in assay [7] and in [8] was inactive. In addition, the Potency entry in [3] and in [6] was “inactive” each time.

`NCCNc1cccc2ccccc12`: in assay [1], the result was inactive.

As to `NC(N)=NCc1cccc(I)c1`, the Potency was 8.91 µM (active) in [3], 10 µM (active) in assay [9] and 6.31 µM (active) in [6]. Also, the outcome in [5] and in assay [8] was inactive.

With `CCCCN1C[C@H](O)[C@@H](O)[C@H](O)[C@H]1CO`, the molecule was classed as inactive in assay [10].

Consider `OC[C@H]1O[C@@H]2O[C@H]3[C@H](O)[C@@H](O)[C@@H](O[C@H]4[C@H](O)[C@@H](O)[C@@H](O[C@H]5[C@H](O)[C@@H](O)[C@@H](O[C@H]6[C@H](O)[C@@H](O)[C@@H](O[C@H]7[C@H](O)[C@@H](O)[C@@H](O[C@H]8[C@H](O)[C@@H](O)[C@@H](O[C@H]1[C@H](O)[C@H]2O)O[C@@H]8CO)O[C@@H]7CO)O[C@@H]6CO)O[C@@H]5CO)O[C@@H]4CO)O[C@@H]3CO`, for which, in assay [1], the outcome was inactive.

With `O=C(O)c1ccc(S(=O)(=O)N(Cl)Cl)cc1`, in assay [1], the result was inactive.

For `CCOc1ccc(NC(C)=O)cc1`, the outcome in assay [1] was inactive.

As for `COc1ccc(C(Cl)=C(c2ccc(OC)cc2)c2ccc(OC)cc2)cc1`, in assay [1], the result was inactive.

As to `COc1cc([C@H]2Oc3cc([C@H]4Oc5cc(O)cc(O)c5C(=O)[C@@H]4O)ccc3O[C@@H]2CO)ccc1O`, the outcome in [1] was inactive.

In the case of `C/C=C/c1ccc(O)c(OC)c1`, the outcome in assay [1] was inactive.
